In PubChem BioAssay:
Calls of active or inactive are those of the source.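 Rule for the calls: active = inhibition of the reporter signal at or above 50%; inactive = inhibition below 50%.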

assay: TLR3 IRF3 reporter activation blockers – cell-based, poly I:C stimulus, luciferase, 10K MLSCN set, primary screen (AID 602277); settings: HEK293-TLR3 RL24 IRF3 luciferase reporter, at 10 µM, stronger effect = higher value

inhibition, inactive:
CCOc1ccc(NCc2nnc(SCC(=O)Nc3cc(C)on3)n2-c2ccccc2OC)cc1 30.4%, CCN(CC)CCNC(=O)c1ccc(CS(=O)(=O)c2ccc(Br)cc2)o1 25.7%, CCCn1c(=NC(C)=O)c(C#N)cc2c(=O)n3cccc(C)c3nc21 1.19%, CCn1c(=O)c(C(=O)Nc2cccnc2)c(O)c2ccccc21 -9.19%, Cc1cccc(C2CC(c3ccccc3)Nc3nc(N)nn32)c1 (centres undefined) 18.7%, CCOC(=O)CN1CC23C=CC(O2)C(C(=O)Nc2ccc(C(C)=O)cc2)C3C1=O (centres undefined) 7.25%, COc1ccccc1CNC(=O)C1CCCN(S(=O)(=O)c2cccc3cccnc23)C1 (centres undefined) 26.9%, COc1ccc(C2=NO[C@@H]3C(=O)N(c4ccc5c(c4)OCCO5)C(=O)[C@H]23)cc1OC 6.66%, CCOC(=O)c1ccccc1NC(=O)CSc1nnc(COc2ccccc2C)n1C 22.9%, COC(=O)c1sc(N2C(=O)C(O)=C(C(=O)c3ccc(C)o3)C2c2ccc(F)cc2)nc1C (centres undefined) 4.43%, CCN(CCNC(=O)CS(=O)(=O)Cc1nc(-c2cccc(OC)c2)oc1C)c1ccccc1 20.1%, CN(CCNS(=O)(=O)c1ccc2c(c1)oc(=O)n2C)Cc1ccccc1 39.8%, CC1CCN(c2nc3c(c(=O)[nH]c(=O)n3C)n2CCSc2ncccn2)CC1 24.8%, COc1cc2c(C)nc(C)c(C#N)c2cc1OC 2.54%, COc1ccc(N(CC(=O)Nc2ccc(F)c(Cl)c2)S(=O)(=O)c2c(C)noc2C)cc1 21.7%, Cc1nc2ncnn2c(N2CCC(C(=O)NC3CCCC3)CC2)c1Cc1ccccc1 25.7%, CCC(C)(C)NC(=O)C(c1ccco1)N(C(=O)Cn1nnc2ccccc21)c1ccc2c(c1)OCO2 (centres undefined) 21%, Fc1cccc(NCc2cn3ccccc3n2)c1 -62.5%, COc1ccccc1N1CCN(Cc2nc(N)nc(Nc3ccc(C)c(Cl)c3)n2)CC1 29.6%, COCCCNC(=O)CSc1ccc(Cl)cc1 10.8%, CS(=O)(=O)NCCSCc1c(F)cccc1Cl 0.999%, O=C(NCC1CCCO1)C1CCC(CNS(=O)(=O)c2ccccc2)CC1 (centres undefined) 10.8%, Cc1ccc(C2C(C(=O)c3sc(C)nc3C)=C(O)C(=O)N2CCN(C)C)o1 (centres undefined) 6.57%, O=C(Nc1nc2c(s1)CCCC2)C1COc2ccccc2O1 (centres undefined) -19.8%
